Data on 40 compounds can be found in PubChem BioAssay (Tox21).

Records with an inconclusive call do not appear. Where a call stands in place of a potency, no number is given. The source made the active and inactive calls. Calls follow the shape of the dose curve; as a rule, active = well fitted inhibition curve with a large enough effect in the repeat runs; inconclusive = weak or mixed curves, or effect the other way; inactive = no such curve, though single readings can be large or run the other way.
Potency is read from the fitted curve at half-maximal effect.

The target in the test is Nuclear receptor ROR-gamma (Homo sapiens) (UniProt P51449). As to the kind of experiment: qHTS assay to identify small molecule antagonists of the retinoid-related orphan receptor gamma (ROR-gamma) signaling pathway (AID 1159521; also: nearly all actives have a fitted effect of over 50% in size; as to activity change, negative = inhibition: top concentration of the series differs between compounds). The conditions noted are these: Tet-on RORgamma CHO cells, RORE-luciferase, 16 h; series mostly up to 92.4 µM. The text has this: U.S. Tox21 Program National Center for Advancing Translational Sciences [NCATS] NIH Chemical Genomics Center [NCGC] U.S. Environmental Protection Agency [EPA] National Institutes of Environmental Health Sciences [NIEHS] National Toxicology Program [NTP] U.S. Food and Drug Administration [FDA] Tox21 Assay Overview: Nuclear steroid hormone receptors are involved in many biological processes including inflammatory responses, cell proliferation, and apoptosis. Environmental factors or compounds disrupting these nuclear receptor pathways and gene expression may promote susceptibility to immunotoxicants and autoimmune diseases. One important group of these expression factors are the retinoid-related orphan receptors. To assess compounds that may interfere with the retinoid-related orphan receptor gamma (ROR-gamma) transcription factor, a cell-based luciferase assay was used. The CHO cell-based assay utilizes a TET-inducible ROR expression factor and ROR response element-LUC reporter gene. Reporter gene activity was induced using Doxycycline Hyclate and measured after 16 hr incubation. Tet-on ROR gamma CHO cells were used to screen against the Tox21 10K compound library for ROR gamma antagonists by quantification of decreased reporter gene activity in terms of decreased luminescence.
Tox21 Assay Protocol Summary: Tet-on ROR gamma CHO cells were dispensed at 1,000 cells in 4 uL of culture medium per well into white wall/solid bottom 1536-well plates using a Multidrop Combi (Thermo Scientific, Waltham, MA) dispenser. Following incubation at 37 C and 5% CO2 for 4 hr, 23 nL of compounds dissolved in DMSO, positive controls or DMSO only were transferred by a Pintool station (Kalypsys, San Diego, CA) and after 2 hr incubation at 37 C, one ul of 1 uM (final concentration) of Doxycycline Hyclate was added to all the wells by using a Flying Reagent Dispenser (FRD) (Aurora Discovery, San Diego, CA). After 16 hr incubation at 37 C and 5% CO2, 5 uL of ONE-Glo reagent (Promega Corporation, Madison, WI) was added to each assay plate using FRD. After 30 min incubation at room temperature, luminescence was quantified on a ViewLux plate reader (Perkin Elmer, Waltham, MA).
(In qHTS, concentration-response curves come from the screen itself.)
Turning to `C/C=C/C(=O)OCC(C)C`, the Potency entry was “inactive”. The same measure, in the same setting: then `CC(Cc1ccc(O)c(O)c1)C(C)Cc1ccc(O)c(O)c1` (stereo not given), with 6.86 µM (active); and `[Cl][Sc]([Cl])[Cl]`, with “inactive”.

On to `CCCCCCCCOC(=O)c1cc(O)c(O)c(O)c1`, for which the Potency is 1.93 µM (active). Same read-out and setting: then `CC(C)(C)C1=CC(=O)C(C(C)(C)C)=CC1=O`, with 10.6 µM (active); and `O=C1OCc2ccccc21`, with “inactive”. With `CC(=O)CC(N)=O`, the Potency entry was “inactive”. With `SC1CCCCC1`, the Potency entry is “inactive”.

In the case of `C=C1CC[C@H]2O[C@]2(C)CC[C@@H]2[C@@H]1CC2(C)C`, the Potency entry is “inactive”. Regarding `O=C1OC2(c3ccccc31)c1ccc(O)c(Br)c1Oc1c2ccc(O)c1Br`, the Potency entry is “inactive”. The same measure, in the same setting: then `O=c1[nH]cccc1O`, with “inactive”; and `C=CC(C)(C)O`, with “inactive”. Regarding `O=[N+]([O-])c1ccc(O)c2ncccc12`, the Potency is 29.8 µM (active). The same measure, in the same setting: the result for `CC/C=C(\C)C=O` reads “inactive”. The same measure, in the same setting: then `C=C(C)CCO`, with “inactive”.

Take `Oc1ccc(Cl)cc1C1CCCC1`: the Potency entry is “inactive”. Same read-out and setting: the result for `CCCC(C)C=O` (stereo not given) reads “inactive”. On the same count and under the same terms, the result for `C=Cc1ccncc1` reads “inactive”. Consider `C=C(C)C1CCC(C)CC1O` (stereo not given), for which the Potency entry was “inactive”.

As for `ClC(c1ccccc1)(c1ccccc1)c1ccccc1`, the Potency result was “inactive”. Same read-out and setting: the result for `CC(=O)Nc1ccc(N=Nc2cc(C)ccc2O)cc1` reads “inactive”; that for `CCc1c(C)cc(N)c(CC)c1N`, “inactive”; that for `O=[N+]([O-])c1ccc(CO)cc1`, “inactive”. On to `CCCOC(=O)c1ccc(O)cc1`, for which the Potency result was “inactive”.

For the compound `[Cl][Dy]([Cl])[Cl]`, the Potency result was “inactive”. Turning to `NC(=O)c1ccccc1Cl`, the Potency entry was “inactive”. In the case of `C=CC(=O)OCCOC1C2CCC1C1CC=CC12` (stereo not given), the activity change, negative = inhibition was 0.993% [at 19 µM] (inactive). For the compound `Cc1ccc2n[nH]nc2c1`, the Potency entry was “inactive”. Regarding `CC(C)(c1ccc(Oc2ccc(N)cc2)cc1)c1ccc(Oc2ccc(N)cc2)cc1`, the Potency was 61.1 µM (active). In the case of `O=C1CCC(=O)N1`, the Potency result was “inactive”. Take `Nc1cc([N+](=O)[O-])ccc1Cl`: the Potency entry is “inactive”. Same read-out and setting: the result for `CCCCCCCC/C=C\CCCCCCCC(=O)N(CCO)CCO` reads 30.5 µM (active); that for `CCCCCCCCSCc1cc(C)c(O)c(CSCCCCCCCC)c1`, 61.1 µM (active); that for `CC(C)=NNC(N)=S`, “inactive”. Same read-out and setting: then `O=C(N[C@H](CO)[C@H](O)c1ccc([N+](=O)[O-])cc1)C(Cl)Cl`, with “inactive”; and `O[Si](c1ccccc1)(c1ccccc1)c1ccccc1`, with 24.3 µM (active).

`Cc1ccc(C=O)cc1`: the Potency entry was “inactive”.

On to `Nc1cc([N+](=O)[O-])cc(Cl)c1O`, for which the Potency result is “inactive”. Same read-out and setting: then `CC(c1cc(C(C)(C)C)cc(C(C)(C)C)c1O)c1cc(C(C)(C)C)cc(C(C)(C)C)c1O`, with 19.3 µM (active). Consider `CSc1ccc(O)cc1C`, for which the Potency is 43.3 µM (active).
